# In PubChem BioAssay AID1159580 (chemical genetic matrix, 2015):
# Hit rate of the full screen: of about 5,500 compounds, about 2,000 (36%) were called active. About 18% were inconclusive and are not listed. Some of the results follow. A number with no mark means an inactive call. Rule as the data show it: active = normalized growth mostly below about 0.91 (no sharp cut-off); inconclusive = no clear call, values can overlap the other calls; inactive = mostly above about 0.92.
# Assay: chemical genetic growth profiling, strain panel (AID 1159580);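 also: tested at 20 µM; growth read once vehicle control cultures reached saturation at 30 °C; 1 = growth at the plate median or of vehicle wells; lower values mean less growth of the strain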
# Details: growth OD
structure (smiles),measurement,setting,value
O=C1C=CC(=O)c2c(O)cccc21,normalized growth,"S. cerevisiae deletion strains, locus YJR043C, strain POL32, active compounds read low",1.01
same,normalized growth,"S. cerevisiae deletion strains, locus YJR066W, strain TOR1, active compounds read low",0.894
same,normalized growth,"S. cerevisiae deletion strains, locus YKL009W, strain mrt4, active compounds read low",0.934
same,normalized growth,"S. cerevisiae deletion strains, locus YKL068W, active compounds read low",0.982
same,normalized growth,"S. cerevisiae deletion strains, locus YKL085W, strain MDH1 (second series), active compounds read low",0.97
same,normalized growth,"S. cerevisiae deletion strains, locus YKL085W, strain MDH1, active compounds read low",0.97
same,normalized growth,"S. cerevisiae deletion strains, locus YKL160W, strain elf1, active compounds read low",1
same,normalized growth,"S. cerevisiae deletion strains, locus YKL190W, strain CNB1, active compounds read low",0.986
same,normalized growth,"S. cerevisiae deletion strains, locus YKR001C, strain vps1, active compounds read low",0.938
same,normalized growth,"S. cerevisiae deletion strains, locus YKR026C, strain gcn3, active compounds read low",0.983
same,normalized growth,"S. cerevisiae deletion strains, locus YKR091W, strain srl3, active compounds read low",0.983
same,normalized growth,"S. cerevisiae deletion strains, locus YLL001W, strain dnm1, active compounds read low",0.968
same,normalized growth,"S. cerevisiae deletion strains, locus YLL026W, active compounds read low",1.01
same,normalized growth,"S. cerevisiae deletion strains, locus YLL041C, strain sdh2, active compounds read low",1
same,normalized growth,"S. cerevisiae deletion strains, locus YLR027C, strain aat2, active compounds read low",0.984
same,normalized growth,"S. cerevisiae deletion strains, locus YLR039C, strain RIC1, active compounds read low",0.699
same,normalized growth,"S. cerevisiae deletion strains, locus YLR058C, strain SHM2, active compounds read low",0.947
same,normalized growth,"S. cerevisiae deletion strains, locus YLR102C, strain apc9, active compounds read low",0.989
same,normalized growth,"S. cerevisiae deletion strains, locus YLR113W, strain HOG1, active compounds read low",0.922
same,normalized growth,"S. cerevisiae deletion strains, locus YLR221C, strain rsa3, active compounds read low",0.947
same,normalized growth,"S. cerevisiae deletion strains, locus YLR258W, strain gsy2, active compounds read low",0.979
same,normalized growth,"S. cerevisiae deletion strains, locus YLR262C, strain YPT6 (second series), active compounds read low",0.727 (active)
same,normalized growth,"S. cerevisiae deletion strains, locus YLR262C, strain YPT6, active compounds read low",0.731
same,normalized growth,"S. cerevisiae deletion strains, locus YLR268W, strain sec22, active compounds read low",0.995
same,normalized growth,"S. cerevisiae deletion strains, locus YLR320W, strain mms22, active compounds read low",0.851 (active)
same,normalized growth,"S. cerevisiae deletion strains, locus YLR330W, strain CHS5, active compounds read low",1
same,normalized growth,"S. cerevisiae deletion strains, locus YLR342W, strain FKS1 (second series), active compounds read low",0.967
same,normalized growth,"S. cerevisiae deletion strains, locus YLR342W, strain FKS1, active compounds read low",0.986
same,normalized growth,"S. cerevisiae deletion strains, locus YLR357W, strain rsc2, active compounds read low",0.964
same,normalized growth,"S. cerevisiae deletion strains, locus YLR370C, strain arc18, active compounds read low",0.979
same,normalized growth,"S. cerevisiae deletion strains, locus YLR384C, strain iki3, active compounds read low",0.957
same,normalized growth,"S. cerevisiae deletion strains, locus YLR418C, strain cdc73, active compounds read low",0.885
same,normalized growth,"S. cerevisiae deletion strains, locus YML016C, strain PPZ1, active compounds read low",0.975
same,normalized growth,"S. cerevisiae deletion strains, locus YML032C, strain rad52, active compounds read low",0.915
same,normalized growth,"S. cerevisiae deletion strains, locus YML120C, strain ndi1, active compounds read low",0.987
same,normalized growth,"S. cerevisiae deletion strains, locus YML124C, strain tub3, active compounds read low",0.993
same,normalized growth,"S. cerevisiae deletion strains, locus YMR058W, strain fet3, active compounds read low",0.983
same,normalized growth,"S. cerevisiae deletion strains, locus YMR078C, strain ctf18, active compounds read low",0.986
same,normalized growth,"S. cerevisiae deletion strains, locus YMR125W, strain sto1, active compounds read low",0.991
same,normalized growth,"S. cerevisiae deletion strains, locus YMR129W, active compounds read low",1.03
same,normalized growth,"S. cerevisiae deletion strains, locus YMR205C, strain PFK2, active compounds read low",0.91
same,normalized growth,"S. cerevisiae deletion strains, locus YMR223W, strain ubp8, active compounds read low",0.966
same,normalized growth,"S. cerevisiae deletion strains, locus YMR231W, strain pep5, active compounds read low",0.975
same,normalized growth,"S. cerevisiae deletion strains, locus YMR307W, strain GAS1, active compounds read low",0.944
same,normalized growth,"S. cerevisiae deletion strains, locus YNL067W, strain RPL9B, active compounds read low",0.979
same,normalized growth,"S. cerevisiae deletion strains, locus YNL071W, strain lat1, active compounds read low",0.897 (active)
same,normalized growth,"S. cerevisiae deletion strains, locus YNL153C, strain GIM3, active compounds read low",0.964
same,normalized growth,"S. cerevisiae deletion strains, locus YNL183C, strain NPR1, active compounds read low",0.932
same,normalized growth,"S. cerevisiae deletion strains, locus YNL209W, strain ssb2, active compounds read low",0.983
same,normalized growth,"S. cerevisiae deletion strains, locus YNL233W, strain BNI4, active compounds read low",0.996
same,normalized growth,"S. cerevisiae deletion strains, locus YNL248C, strain rpa49, active compounds read low",1.08
same,normalized growth,"S. cerevisiae deletion strains, locus YNL250W, strain rad50, active compounds read low",0.987
same,normalized growth,"S. cerevisiae deletion strains, locus YNL271C, strain bni1, active compounds read low",0.982
same,normalized growth,"S. cerevisiae deletion strains, locus YNL298W, strain CLA4, active compounds read low",0.998
same,normalized growth,"S. cerevisiae deletion strains, locus YNL307C, strain MCK1, active compounds read low",0.994
same,normalized growth,"S. cerevisiae deletion strains, locus YNL322C, strain KRE1 (second series), active compounds read low",1.01
same,normalized growth,"S. cerevisiae deletion strains, locus YNR049C, strain mso1, active compounds read low",0.993
same,normalized growth,"S. cerevisiae deletion strains, locus YNR052C, strain pop2, active compounds read low",1.01
same,normalized growth,"S. cerevisiae deletion strains, locus YOL012C, strain htz1",1.06
same,normalized growth,"S. cerevisiae deletion strains, locus YOL147C, strain pex11, active compounds read low",0.994
same,normalized growth,"S. cerevisiae deletion strains, locus YOR001W, strain rrp6, active compounds read low",0.966
same,normalized growth,"S. cerevisiae deletion strains, locus YOR061W, strain CKA2, active compounds read low",0.947
same,normalized growth,"S. cerevisiae deletion strains, locus YOR069W, strain VPS5, active compounds read low",0.981
same,normalized growth,"S. cerevisiae deletion strains, locus YOR070C, strain gyp1, active compounds read low",0.993
same,normalized growth,"S. cerevisiae deletion strains, locus YOR080W, strain dia2, active compounds read low",0.971
same,normalized growth,"S. cerevisiae deletion strains, locus YOR083W, strain WHI5, active compounds read low",0.99
same,normalized growth,"S. cerevisiae deletion strains, locus YOR106W, strain vam3, active compounds read low",0.91
same,normalized growth,"S. cerevisiae deletion strains, locus YOR136W, strain idh2, active compounds read low",0.993
same,normalized growth,"S. cerevisiae deletion strains, locus YOR144C, strain elg1, active compounds read low",0.988
same,normalized growth,"S. cerevisiae deletion strains, locus YOR184W, strain ser1, active compounds read low",0.984
same,normalized growth,"S. cerevisiae deletion strains, locus YOR231W, strain MKK1, active compounds read low",0.964
same,normalized growth,"S. cerevisiae deletion strains, locus YOR265W, strain rbl2, active compounds read low",0.966
same,normalized growth,"S. cerevisiae deletion strains, locus YOR270C, strain vph1, active compounds read low",0.775 (active)
same,normalized growth,"S. cerevisiae deletion strains, locus YOR290C, strain snf2, active compounds read low",0.989
same,normalized growth,"S. cerevisiae deletion strains, locus YOR316C, strain cot1, active compounds read low",0.99
same,normalized growth,"S. cerevisiae deletion strains, locus YPL051W, strain arl3, active compounds read low",0.97
same,normalized growth,"S. cerevisiae deletion strains, locus YPL078C, strain atp4, active compounds read low",0.974
same,normalized growth,"S. cerevisiae deletion strains, locus YPL106C, strain sse1, active compounds read low",0.881
same,normalized growth,"S. cerevisiae deletion strains, locus YPL240C, strain hsp82, active compounds read low",0.973
same,normalized growth,"S. cerevisiae deletion strains, locus YPL241C, strain CIN2, active compounds read low",0.987
same,normalized growth,"S. cerevisiae deletion strains, locus YPL256C, strain CLN2, active compounds read low",0.94
same,normalized growth,"S. cerevisiae deletion strains, locus YPR119W, strain clb2, active compounds read low",0.992
same,normalized growth,"S. cerevisiae deletion strains, locus YPR141C, strain kar3, active compounds read low",0.982
same,normalized growth,"S. cerevisiae deletion strains, locus YPR163C, strain tif3, active compounds read low",1.01
same,normalized growth,"S. cerevisiae deletion strains, locus YPR167C, strain met16, active compounds read low",1
same,normalized growth,"S. cerevisiae deletion strains, strain wtn01, active compounds read low",1.04
same,normalized growth,"S. cerevisiae strains, strain wild type, active compounds read low",0.987
